HSF-1 act: increases HSF-1 driven luciferase reporter signal | AID 504408 | activation, % at 9 µM | 1.7% of 300,000 active | NIH3T3-HGL HSF-1 luciferase reporter, MG132, 8 h; 100% = twice DMSO control signal;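 active = mean replicate activation of at least 50% with a set share of replicates each reaching 50%; inconclusive = only one of those two conditions met; inactive = mean below 50% and too few replicates reaching it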;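 note: 0% = median of the neutral control wells and 100% = twice that signal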
AHR activator: human AHR activation. AID 2796. 2.5% of 320,000 active. activation, % at 5 µM. AHR-responsive luciferase reporter cells, luminescence; in the data active = activation above about 47%;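 note: 0% = vehicle wells and 100% = reference agonist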
HSF1 inh: HSF1 inhibition. NIH3T3-HGL HSE-luciferase, MG132-induced, luminescence 8 h; hits give low values. AID 2098. activity change, negative = inhibition, % at 7.5 µM (by protocol). 0.77% of 300,000 active;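 active = more than half of replicate wells show activity change below -50%, luminescence cut by over half; inconclusive = some wells, but at most half, below -50%; inactive = no replicate well below -50%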;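 note: luciferase reports HSF-1 transcriptional activity via heat shock element; 0% = median of DMSO wells and -100% = zero luminescence signal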
FXN GAA850 act: frataxin GAA850 promoter activation | HEK293 lucGAA850 FXN promoter luciferase reporter, 24 h; percent of 10 µM SAHA response | 0.56% of 360,000 active | activation, % at 6 µM | AID 540364;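 active = activation above the average of all compounds screened plus 3 SD, cutoff fixed separately per campaign, cut at about 7.5% in these data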;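 note: 0% = DMSO wells and 100% = 10 µM SAHA wells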
Starred values were filed as active, the others as inactive; ? = inconclusive; . = no result given. Most compounds without a hit are left out; they make up all but 4.6% or so of the library.

SMILES | HSF-1 act | AHR activator | HSF1 inh | FXN GAA850 act
COc1ccc2c(n1)Sc1nc3ccccc3nc1N2 | 55* | 64* | 27 | 3
CC(C)C[C@@]12C(=O)N(c3cccc(Cl)c3)C(=O)N1[C@H](c1ccc(Cl)cc1)[C@@H]1C(=O)N(C3CCCCC3)C(=O)[C@@H]12 | 0 | 0 | 5 | 5
Cc1ccc(C)c2sc(N)nc12 | 2 | 2 | 1 | 3
COc1cccc(NC(=O)c2sc(Cl)nc2C)c1 | 8 | 0 | 7 | 0
COc1ccc(Nc2cc3n(c(=O)n2)CCc2cc(OC)c(OC)cc2-3)cc1 | -6 | 1 | -16 | 1
Cc1ccc(C)c(CN2CCC(CNC(=O)Nc3ccc(Cl)cc3)CC2)c1 | 4 | 2 | -8 | 1
C=CCn1c(N)c(C(=O)Nc2ccc(C)cc2)sc1=S | 22 | -13 | 4 | 3
O=C(Nc1ncc(Cc2ccccc2)s1)c1cccs1 | 55* | 11 | 39 | 1
O=C(CCCN1C(=O)S/C(=C\C=C\c2ccccc2)C1=O)Nc1ccc(C(=O)O)cc1 | 28 | -5 | 10 | -3
COC(=O)c1ccc(NC(=S)Nc2ccccn2)cc1 | 41 | -1 | 17 | 7
O=C(/C=C/c1nc2ccccc2s1)N1CCCCCC1 | 75* | -5 | 32 | 6
Cc1cc(C)c(S(=O)(=O)ON2C(=O)c3ccccc3C2=O)cc1C | 62* | 12 | 42 | 6
Oc1ccc(Br)cc1-c1cc(-c2ccccc2Cl)[nH]n1 | -1 | 47 | 0 | 5
COc1cccc(C2C(C(=O)c3cc4ccccc4o3)=C(O)C(=O)N2c2cc(C)on2)c1 (configuration not stated) | -55 | 3 | -41 | -1
O=c1[nH]c(CSc2ncn[nH]2)nc2ccccc12 | 4 | 15 | -6 | 2
O=C(CC1SC(=O)N(Cc2cccc3ccccc23)C1=O)Nc1nccs1 (configuration not stated) | 5 | 71* | 5 | 0
CCOC(=O)c1c(N2CCCCC2)c2ccccc2[nH]c1=O | -64 | 4 | -59* | -2
COc1ccc(NC(=O)c2oc3ccccc3c2NC(=O)C2CCCO2)cc1OC (configuration not stated) | 16 | 0 | -1 | 3
CCCn1c(=O)[nH]c(=O)c2c(C(F)(F)F)cc(-c3ccc(C)cc3)nc21 | 25 | -2 | 1 | 1
O=C(O)CCN1C(=O)/C(=C\c2ccc(-c3nc4ccccc4s3)o2)SC1=S | 4 | 11 | 0 | 1
Cc1cccc(NC(=O)c2cnc3sccn3c2=O)c1C | 25 | . | 23 | 3
O=C(c1ccc([N+](=O)[O-])o1)N1CCN(c2nc3c(F)cc(F)cc3s2)CC1 | 71* | 13 | 36 | 2
Cc1cc(C)cc(NS(=O)(=O)c2cc(Br)cnc2N)c1 | 10 | 5 | 5 | 0
N#C/C(=N\Nc1ccccc1[N+](=O)[O-])C(=N)N1CCCCC1 | 64* | 8 | 35 | 3
COc1ccccc1-c1oc2ccccc2c1C#CC1(O)CCCCC1 | . | 4 | . | 1
SMILES | HSF-1 act | AHR activator | HSF1 inh | FXN GAA850 act
Cc1snc2sc(C(=O)c3ccc(Br)cc3)c(N)c12 | 24 | -4 | 0 | 2
Cc1ccc(N2CC(C(=O)Nc3ccc(S(=O)(=O)Nc4nccs4)cc3)CC2=O)cc1 (configuration not stated) | 30 | 10 | 6 | 0
CN(C)CCNC(=O)c1c(CSc2ccc(Cl)cc2)noc1C(=O)NCc1ccccc1 | -4 | 0 | 8 | 1
O=C(CSc1ccccn1)c1ccc(F)cc1 | 13 | -1 | 12 | 3
CCCN(CCC)c1nc(N)c(C#N)c(CC#N)c1C#N | 115* | 7 | 79 | 5
Cc1ccc(NC(=O)c2cnn(-c3ccccc3)c2C)cc1 | 72* | -10 | 37 | 2
COc1ccc(Cl)cc1C(=O)N/N=C/c1ccc(N2CCOCC2)cc1 | 0 | 53* | -7 | 1
CC(C)(C)NC(=O)c1cccc(NC(=O)CSc2ccc(Cl)cc2)c1 | 173* | 8 | 117 | 1
CCc1nnc(NC(=O)CC23CC4CC(CC(Br)(C4)C2)C3)s1 | 58* | 3 | 22 | 0
CC(/C=C\C=C\c1ccccc1)=N\NC(=O)c1cncc(Br)c1 | 15 | 46 | -3 | 1
Cc1cccc2cc(-c3nc4c(C)cccn4c3NCc3ccco3)c(=O)[nH]c12 | 12 | 28 | 10 | -3
Cc1nc(Nc2ccc(C(=O)O)cc2)sc1-c1ccccc1 | 10 | 14 | -5 | 4
O=C(c1cc2c(=O)n3ccccc3nc2s1)N1CCOCC1 | 26 | 13 | 13 | 2
Clc1cccc(Cl)c1/C=N\Nc1nccs1 | 142* | 13 | 136 | 1
Cc1csc(CN(C)C(=O)c2cn(Cc3cccc4ccccc34)nn2)n1 | 2 | 1 | 4 | 1
COc1ccc(-c2cc3nc(C)cc(N4CCN(C(=O)c5ccoc5)CC4)n3n2)cc1 | . | . | . | 1
CCn1ncc(Cl)c1C(=O)Nc1cc([N+](=O)[O-])ccc1OC | 2 | 60* | 0 | 1
CCOC(=O)C1(C)CCCCN1C(=O)c1ccc(N(C)C)cc1 (configuration not stated) | . | . | . | -1
CCC(CC)C(=O)Nc1cc(C)c2c(=O)oc3ccccc3c2n1 | 8 | 50* | -5 | 0
CN(C)c1ccc(/C=N/NC(=O)C2COc3ccccc3O2)o1 (configuration not stated) | -84 | 3 | -78* | 0
O=C(COC(=O)/C=C/c1ccc(Br)o1)NCCCN1CCCC1=O | 65* | 0 | 48 | 1
COc1ccccc1CNC(=O)c1csc2c1CCCC2 | 13 | 2 | 6 | 3
O=C(NCC1COc2ccccc2O1)c1ccc(Cl)cc1 (configuration not stated) | 62* | 10 | 31 | 3
Cc1ccc(C)c(NC(=O)c2ccccc2O)c1 | -7 | 39 | 4 | 3
Cc1cccc(NC(=O)/C(C#N)=C/c2cn(CC(=O)NCc3ccco3)c3ccccc23)c1C | 61* | -1 | 31 | 3
SMILES | HSF-1 act | AHR activator | HSF1 inh | FXN GAA850 act
COC(=O)C1C/C(=N\NS(=O)(=O)c2ccc(C)cc2)c2ccsc2C1 (configuration not stated) | -9 | 4 | 0 | 1
c1ccc(Cn2nnnc2C(c2cccnc2)N2CCN(c3ccccc3)CC2)cc1 (configuration not stated) | 12 | 79* | -5 | 0
Cc1ccc(C)c2[nH]c(=O)c(CCNC(=O)C(C)(C)C)cc12 | -89 | 9 | -86* | -1
c1ccc(N=Nc2ccc3cccccc2-3)cc1 | 75* | 41 | 48 | 7
Cc1cccc(NC(=O)c2ccccc2O)c1C | 124* | 38 | 68 | 3
COc1ccc(/C=C2\SC(=S)N(CCC(=O)Nc3cccc(O)c3)C2=O)cc1 | 92* | . | 67 | -4
c1ccc(-c2ccc(-c3nc(-c4ccccn4)no3)cc2)cc1 | -89 | -9 | -88* | -16
CCc1cc2c(NCCC(=O)O)nc(C)nc2s1 | -70 | 33 | -60* | 0
Cn1cc([N+](=O)[O-])c(C(=O)Nc2sc3c(c2C#N)CCC3)n1 | 190* | 20 | 170 | -1
COc1ccc(NC(=O)c2oc3ccccc3c2NC(=O)C2CC2)cc1OC | 4 | 12 | -5 | 2
